Screening results: PubChem BioAssay, National Center for Advancing Translational Sciences (NCATS)
SARS PLpro yeast = blocks SARS-CoV papain-like protease in a yeast assay; AID 485353; Potency, µM (highest dose often 32.9 µM), most hits filed as activators; S. cerevisiae expressing SARS-CoV PLpro, growth rescue; hit rate 0.19% among 330,000; calls by dose curve; note: nearly all actives have a fitted effect of over 55% in size
Pf growth 96h = inhibits malaria parasite growth, 96 h | P. falciparum luciferase reporter growth, 96 h | Potency, µM (highest dose often 28.7 µM), most hits filed as inhibitors | hit rate 6.9% among 320,000 | AID 504834
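Parasite growth measured via integrated firefly luciferase reporter in P. falciparum. Infected erythrocytes at 2% hematocrit, 0.05% parasitemia final were treated 96 hours at 37 C under 5% CO2, and luminescence was read.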
Cycloheximide cs = counter-screen for Shiga toxin inhibitors: cycloheximide protein synthesis inhibition; cell reporter, cycloheximide protein synthesis inhibition counterscreen; max response, %; hit rate 12% among 300,000; in the data active = max response mostly above about 13%, no sharp cut-off; inactive = mostly below about 14%; note: read at 38.3 µM for the half of the compounds with a filed dose
Pf growth 48h = inhibits P. falciparum growth in the first generation, 48 h; P. falciparum luciferase growth in erythrocytes, 48 h; Potency, µM (highest dose often 28.7 µM), hits mostly inhibitors; hit rate 5.9% among 310,000; AID 504832
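Luciferase-expressing P. falciparum in infected erythrocytes (2% hematocrit, 0.1% parasitemia final) in RPMI 1640/0.5% Albumax were exposed to compound for 48 hours at 37 C, 5% CO2; growth read as luminescence.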
Shiga toxin inh = inhibitors of Shiga toxin in Vero cells | inhibition, % at 38.7 µM | hit rate 9.2% among 290,000 | Vero cells, Shiga toxin protein synthesis inhibition reporter; in the data active = inhibition mostly above about 28%, no sharp cut-off; inactive = mostly below about 43%
AMA1-RON2 inh = disrupts binding of P. falciparum AMA1 to RON2. AlphaScreen AMA1-biotinylated RON2 peptide binding. Potency, µM (titrated, usually from 58.2 µM), hits mostly inhibitors. hit rate 0.2% among 360,000; note: nearly all actives have a fitted effect of over 45% in size
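AMA1 (3D7) with his tag at 25 nM final met compounds first, then biotinylated RON2 peptide at 25 nM; detection used donor plus acceptor beads, 10 µg/mL apiece, read by AlphaScreen after 30 min at room temperature.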
Of the large screens only hits and unclear results are named; the others gave an inactive call. Hits are enriched below; roughly 19% of the tested compounds scored in any of these assays. Unless noted, calls come from the whole dose curve; as a rule, active = well fitted curve in the direction sought with a large enough effect; inconclusive = small, poorly fitted or top-dose-only effect, or another doubt; inactive = no such curve, though single readings can be large; an effect the other way counts as inactive or inconclusive.

CCc1nc(SCC(=O)c2ccc3c(c2)OCCO3)c2ccccc2n1	Pf growth 96h 10.4µM, Pf growth 48h inconclusive
CCOC(=O)Cc1csc(NC(=O)Cc2ccccc2)n1	none
CCCCSCCCNC(=O)c1cn(C)c2ccc(S(=O)(=O)N3CCCC3)cc2c1=O	Pf growth 96h 10.4µM, Pf growth 48h inconclusive
CCCn1c(=O)[nH]c(=O)c2c(C(=O)OCC)cc(-c3cccs3)nc21	Pf growth 96h inconclusive, Cycloheximide cs 31, Pf growth 48h inconclusive, Shiga toxin inh 44
N#Cc1nc(-c2ccco2)oc1N1CCc2ccccc2C1	Cycloheximide cs 25.3, Shiga toxin inh 90.5, AMA1-RON2 inh inconclusive
O=C(COc1ccc(Br)cc1CO)Nc1ccc(S(=O)(=O)N2CCCCC2)cc1	Pf growth 96h 6.6µM, Pf growth 48h 9.3µM (no result: Cycloheximide cs, Shiga toxin inh)
CCOc1ccccc1NC(=O)Nc1cc(C(=O)O)ccc1C	Pf growth 96h inconclusive
N/C(=N\OC(=O)CCc1ccccc1)c1ccc(Br)cc1	Cycloheximide cs 38, Shiga toxin inh 71
CCCNC(=O)CN1C(=O)NC2(CCCc3cc(OC)ccc32)C1=O (stereo not given)	none (no result: Pf growth 96h)
COC(=O)c1ccccc1NC(=O)C1=CC(c2cccs2)=NS(=O)(=O)N1C	none
O=C(Cc1noc2ccccc12)NNC(=S)Nc1ccccc1	none
C/C(=C\C(=O)c1ccc(Cl)cc1Cl)N(C)C	Pf growth 48h inconclusive, Shiga toxin inh 32
Cc1ccsc1CNCC(O)c1ccccc1 (stereo not given)	Pf growth 48h 12µM
C/C(=N\NC(=O)c1ccc(NS(=O)(=O)c2cccs2)cc1)c1ccccn1	Pf growth 96h 12µM, Pf growth 48h inconclusive
COCCOCC(O)CN1CCN(c2ccc(C)cc2)CC1 (stereo not given)	Pf growth 96h inconclusive, AMA1-RON2 inh 14µM
O=C(OCC(=O)N1CCCC1)c1ccc(S(=O)(=O)Nc2ccccc2)cc1	none
C[C@@H]1O[C@H](O[C@@H]2C(O)[C@H](O)[C@@H](CO)O[C@H]2Oc2cc(O)c3c(=O)cc(-c4ccc(O)cc4)oc3c2)[C@H](O)[C@H](O)[C@H]1O (stereo not given in full)	none (no result: SARS PLpro yeast, Pf growth 96h, Pf growth 48h, AMA1-RON2 inh)
CCN(CC)C(=O)c1sc(NC(=O)c2ccncc2)c(C(=O)OC)c1C	none
CCOc1ccccc1N(CC(=O)NC1CCCC1)C(=O)CCCC(=O)Nc1ccccn1	Pf growth 96h inconclusive
CCN(CC)c1ccc(N=Nc2nn(C)c(C)c2[N+](=O)[O-])cc1	Pf growth 96h 3.7µM, Cycloheximide cs 64.6, Pf growth 48h inconclusive, Shiga toxin inh 86.7
COc1cccc(OCCNc2cc(Cl)ccc2[N+](=O)[O-])c1	Pf growth 96h inconclusive, Cycloheximide cs 42, Pf growth 48h inconclusive, Shiga toxin inh 73, AMA1-RON2 inh inconclusive
Cc1cc(C)c2c(CN3CCN(C/C=C/c4ccccc4)CC3)cc(=O)oc2c1	Pf growth 96h 7.4µM, Pf growth 48h 9.3µM
Cc1cccc(C)c1NC(=O)C(CCc1ccccc1)n1c(=O)c(-c2cc3ccccc3[nH]2)nc2ccccc21 (stereo not given)	none (no result: SARS PLpro yeast, Pf growth 96h, Cycloheximide cs, Pf growth 48h, Shiga toxin inh)
O=C(COc1ccccc1)NCC(=O)N/N=C/c1ccc(Cl)cc1	none
CCC(C)NC(=O)C1CCCN(S(=O)(=O)c2ccc3c(c2)CC(C)N3C(C)=O)C1 (stereo not given)	none
COc1ccc(NC(=O)c2ccccn2)cc1	none
Cn1c(=NC(=O)c2cccc([N+](=O)[O-])c2)sc2ccccc21	Cycloheximide cs 26.9, Shiga toxin inh 118.7
CCCCCC(O)C=CC1C(O)CC(O)C1CC=CCCCC(=O)O (stereo not given)	none (no result: SARS PLpro yeast, Pf growth 96h, Cycloheximide cs, Pf growth 48h, Shiga toxin inh)
O=C(c1cc2ccccc2oc1=O)N(Cc1ccco1)Cc1cccs1	Cycloheximide cs 17
O=C(N/N=C/c1cccnc1)c1ccc(NC(=O)c2ccc(Cl)cc2)cc1	Pf growth 48h inconclusive
CC1(C)CC(=O)N(c2ccc(Cl)cc2Cl)C(=O)C1	none
C/C(=N/N1CCN(Cc2cccc3ccccc23)CC1)c1ccco1	Shiga toxin inh 17, AMA1-RON2 inh inconclusive
COc1ccccc1CC(=O)NCc1ccc2c(c1)OCO2	Cycloheximide cs 15.6, Shiga toxin inh 29.2 (no result: Pf growth 96h)
CCn1nc(C)c(CNC(=O)c2cc(COc3ccccc3SC)on2)c1C	Cycloheximide cs 25, Pf growth 48h inconclusive
O=C(c1ccco1)N1CCN(C(c2ccccn2)c2nnnn2C2CCCC2)CC1 (stereo not given)	Cycloheximide cs 36.6, Shiga toxin inh 86.4
O=C(CCC(=O)Nc1ccc(Br)cc1)N/N=C/c1ccc(F)cc1	none
COc1ccc(NC(=O)CN(c2ccc(OC)cc2)S(=O)(=O)c2c(C)nn(C)c2C)cc1	Pf growth 48h inconclusive
C=CCOC(=O)C1=C(C)NC(=S)C(C#N)(CC=C)C1c1ccccc1Cl (stereo not given)	Pf growth 96h 1.5µM, Pf growth 48h 1.5µM
CCCCCOc1ccc(NC2=CC(=O)CCC2)cc1	Pf growth 96h inconclusive, Pf growth 48h 13µM
CC(C)(C)N1CC(c2nc3ccccc3n2CCOc2ccccc2)CC1=O (stereo not given)	Pf growth 96h 5.9µM (no result: Pf growth 48h)
CCc1nnc(NC(=O)C2c3ccccc3Oc3ccccc32)s1	none
O=C(CN1CCN(S(=O)(=O)c2ccc(Cl)cc2)CC1)Nc1ccc(F)cc1F	Cycloheximide cs 17
Cc1ccc(C)n1-c1c(C(=O)NN)cnn1-c1ccccc1	Pf growth 96h inconclusive, Pf growth 48h 10µM
O=C(O)c1cccc(NC(=S)NC(=O)c2ccc(-c3ccccc3)cc2)c1	Cycloheximide cs 46, Shiga toxin inh 143
CCN(CC)S(=O)(=O)c1ccc(NC(=O)c2ccc(N3CCCC3=O)cc2)cc1	none (no result: Pf growth 96h, Cycloheximide cs, Pf growth 48h, Shiga toxin inh)
Fc1ccc(NC(=S)N/N=C/c2cccc(Br)c2)c(F)c1	Pf growth 96h inconclusive (no result: Pf growth 48h)
CC(C)(C)c1ccc(-c2cc(-c3ccccc3O)[nH]n2)cc1	Cycloheximide cs 27, Shiga toxin inh 59
COC(=O)c1ccc(C23CC4(C2)[C@H](CN(CC2CCCCC2)[C@@H]4c2ccccc2)C3c2ccccc2)cc1 (stereo not given in full)	Pf growth 96h inconclusive, Pf growth 48h inconclusive
CCn1c(=O)n(CC)c2cc(NC(=O)C(C)c3ccccc3)c(Br)cc21 (stereo not given)	Pf growth 48h inconclusive (no result: Shiga toxin inh)
O=C(NCc1ccccc1)C1=C[C@H](c2ccc(Br)cc2)C[C@H](OCc2ccc(CO)cc2)O1	Pf growth 96h 1.7µM, Pf growth 48h inconclusive
c1ccc2c(c1)OCCOCCOCCOCCOc1ccccc1OCCOCCOCCO2	Pf growth 96h 12µM
COC(=O)CSc1nnc(CNC(=O)Cc2ccccc2)n1C	none
COc1ccccc1-c1nnc(C2CCN(S(=O)(=O)c3ccccc3[N+](=O)[O-])CC2)o1	Pf growth 96h inconclusive
CCOc1ccc(NC(=O)c2cc3ccccc3cc2O)cc1	Pf growth 96h 1.9µM, Cycloheximide cs 30, Pf growth 48h 1µM, Shiga toxin inh 60
